Data published in PubChem BioAssay (NCATS).
Inconclusive results are not listed. Activity calls are given as the source filed them. The call rests on the fitted dose curve; in most records, active means well fitted inhibition curve with a large enough effect; inconclusive means small, poorly fitted or top-dose-only effect; inactive means flat fitted curve, though single readings scatter.

Tests used:
Assay in all cases: qHTS profiling for inhibitors of Plasmodium falciparum proliferation (AID 504749); further: nearly all actives have a fitted effect of over 60% in size
Conditions in all cases: P. falciparum in erythrocytes, SYBR Green DNA, 72 h; series mostly up to 28.7 µM
[1] = test system: CP256
In short: (§1)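 Each compound contacts P. falciparum-infected red blood cells for 72 h at 37 C; lysis buffer (Tris, EDTA, saponin, Triton X, SYBR Green I) is added and fluorescence measured next morning; values normalized to controls.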

[2] = test system: CP260
In short: as §1

[3] = test system: CP262
In short: as §1

[4] = test system: CP265
In short: as §1

[5] = test system: CP266
In short: as §1

[6] = test system: CP268
In short: as §1

[7] = test system: CP269
In short: as §1

[8] = test system: CP286
In short: as §1

[9] = test system: CP291
In short: as §1

[10] = test system: CP297
In short: as §1

[11] = test system: CP305
In short: as §1

[12] = test system: CP315
In short: as §1

[13] = test system: CP325
In short: as §1

[14] = test system: CP329
In short: as §1

[15] = test system: CP335
In short: as §1

[16] = test system: DFO2036
In short: as §1

[17] = test system: DIV14
In short: as §1

[18] = test system: DIV17
In short: as §1

[19] = test system: DIV30
In short: as §1

[20] = test system: Dd2
In short: as §1

[21] = test system: ECU
In short: as §1

[22] = test system: FAB9
In short: as §1

[23] = test system: HB3
In short: as §1

[24] = test system: ICS
In short: as §1

[25] = test system: JCK
In short: as §1

[26] = test system: N140
In short: as §1

[27] = test system: P93_24
In short: as §1

[28] = test system: P94_40
In short: as §1

[29] = test system: PAD
In short: as §1

[30] = test system: PC15
In short: as §1

[31] = test system: PC26
In short: as §1

[32] = test system: PC49
In short: as §1

[33] = test system: SC27B
In short: as §1

[34] = test system: TAB109
In short: as §1

[35] = test system: TAB113
In short: as §1

[36] = test system: TAB165
In short: as §1

[37] = test system: W2
In short: as §1

Measured: Potency

CN(C)[C@H]1C(=O)C(C(=O)NCN2CCCC2)=C(O)[C@]2(O)C(=O)C3=C(O)c4c(O)cccc4[C@](C)(O)[C@H]3C[C@H]12
inactive: [1] | [2] | [3] | [4] | [5] | [6] | [7] | [8] | [9] | [10] | [11] | [12] | [13] | [14] | [15] | [16] | [17] | [18] | [19] | [20] | [21] | [22] | [23] | [24] | [25] | [26] | [27] | [28] | [29] | [30] | [31] | [32] | [33] | [34] | [35] | [36] | [37]
